Values joined by “and” are separate entries in the source; they are usually repeats but may differ in a detail not shown here. Identical values can stand only once. The panel holds about 79,000 compounds, 15% with a hit somewhere; the sample as a whole holds those more often. Some structures have more than one record in an assay (separate samples or runs), and their calls can disagree. Active and inactive are the calls of the source. Cut-off read from the data, not from the text of the source: active = growth inhibition above about 70%; inactive = the rest.
Legend:
[1] = NCI Yeast Anticancer Drug Screen. Data for the wt1 strain (AID 149);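 note: 0% = growth of vehicle-treated wt1 cultures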; conditions: S. cerevisiae wt1 strain (SPY 50644) growth inhibition, stronger effect = higher value
Summary of the method: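 Measured: growth of wt1 yeast under compound versus vehicle treatment, reported as inhibition.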

[2] = NCI Yeast Anticancer Drug Screen. Data for the rad50EPP+ strain (AID 151);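 note: 0% = growth of vehicle-treated control cultures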; conditions: S. cerevisiae rad50 mutant strain, stronger effect = higher value
Summary of the method: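 Read-out is yeast growth inhibition relative to vehicle; cells used were the rad50EPP+ strain.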

[3] = NCI Yeast Anticancer Drug Screen. Data for the mgt1 strain (AID 153); conditions: S. cerevisiae mgt1 mutant growth inhibition, stronger effect = higher value
Summary of the method: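 Measured: inhibition of mgt1 yeast growth by compound, normalized to vehicle-treated cultures.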

[4] = NCI Yeast Anticancer Drug Screen. Data for the rad50 strain (AID 155);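 note: 0% = growth of vehicle-only cultures of the same strain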; conditions: S. cerevisiae rad50 strain growth inhibition, stronger effect = higher value
Summary of the method: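 Growth of the mutant yeast was measured after compound exposure and referenced to vehicle-treated cultures.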

[5] = NCI Yeast Anticancer Drug Screen. Data for the mec2-1 strain (AID 157); conditions: S. cerevisiae mec2-1 strain, stronger effect = higher value
Summary of the method: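 Using mec2-1 yeast: add compound, measure growth, express inhibition versus vehicle-treated cultures.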

[6] = NCI Yeast Anticancer Drug Screen. Data for the rad14 strain (AID 159);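 note: 0% = growth of vehicle-treated control cultures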; conditions: S. cerevisiae rad14 strain growth inhibition, stronger effect = higher value
Summary of the method: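 Here, inhibition of yeast growth was measured after compound exposure, using a strain with a genetic defect in DNA damage repair and vehicle-treated cultures as the reference.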

[7] = NCI Yeast Anticancer Drug Screen. Data for the sgs1 mgt1 strain (AID 161);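 note: 0% = growth of cultures given vehicle only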; conditions: S. cerevisiae sgs1 mgt1 strain, stronger effect = higher value
Summary of the method: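 This yeast growth screen uses a strain with defined DNA-repair lesions; compound-treated growth is compared with vehicle-treated growth.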

[8] = NCI Yeast Anticancer Drug Screen. Data for the CLN2oe strain (AID 163);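 note: 0% = growth of vehicle-only control cultures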; conditions: S. cerevisiae CLN2oe strain, stronger effect = higher value
Summary of the method: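 Whole-cell yeast growth assay. A strain engineered for altered cell-cycle control received compound, and inhibition relative to vehicle-treated cultures was recorded.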

[9] = NCI Yeast Anticancer Drug Screen. Data for the bub3 strain (AID 167); conditions: S. cerevisiae bub3 mutant strain, stronger effect = higher value
Summary of the method: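 Whole-cell yeast assay. The mutant strain was incubated with compounds, and growth inhibition was determined by comparison with vehicle-treated cells.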

[10] = NCI Yeast Anticancer Drug Screen. Data for the wt2 strain (AID 169);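 note: 0% = growth of vehicle-treated yeast cultures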; conditions: S. cerevisiae wt2 strain growth inhibition, stronger effect = higher value
Summary of the method: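 Treated yeast vs. vehicle-treated yeast: growth inhibition determined.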

[11] = NCI Yeast Anticancer Drug Screen. Data for the sgs1 strain (AID 173);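 note: 0% = growth of vehicle-only control cultures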; conditions: S. cerevisiae sgs1 mutant, stronger effect = higher value
Summary of the method: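 A genetically defined yeast mutant is incubated with the test compound, and its growth is compared to that of the same strain given vehicle.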

[12] = NCI Yeast Anticancer Drug Screen. Data for the mlh1 rad18 strain (AID 175); conditions: S. cerevisiae mlh1 rad18 strain growth inhibition, stronger effect = higher value
Summary of the method: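 Steps: expose repair-defective yeast to compound; measure growth; express inhibition against vehicle-treated controls.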

[13] = NCI Yeast Anticancer Drug Screen. Data for the rad18 strain (AID 177); conditions: S. cerevisiae rad18 mutant growth inhibition, stronger effect = higher value
Summary of the method: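 Measured value is growth inhibition of a yeast strain bearing a DNA repair alteration, referenced to vehicle-treated cells.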

[14] = at 5.0 µM (retest, dose inferred, filed as 0.5)
[15] = at 50.0 µM (retest, dose inferred, filed as 5.0)

In the case of O=C(/C(=C/c1ccccc1)CBr)c1ccccc1, the growth inhibition ([1]; at 1.2 µM) is reported as 0% (inactive), the growth inhibition ([1]; at 3.7 µM) is reported as 11% (inactive) and the growth inhibition ([1]; at 11.0 µM) is reported as 43% (inactive). For the same compound, the growth inhibition ([1]; at 33.0 µM) was 90% (active), the growth inhibition ([1]; at 100.0 µM) was 99% (active) and the growth inhibition ([2]; at 1.2 µM) was 17% (inactive). The growth inhibition ([2]; at 3.7 µM) was 50% (inactive), the growth inhibition ([2]; at 11.0 µM) was 82% (active) and the growth inhibition ([2]; at 33.0 µM) was 96% (active). For the same compound, the growth inhibition ([2]; at 100.0 µM) was 99% (active), the growth inhibition ([3]; at 1.2 µM) was -1% (inactive) and the growth inhibition ([3]; at 3.7 µM) was 7% (inactive). For the same compound, the growth inhibition ([3]; at 11.0 µM) was 49% (inactive), the growth inhibition ([3]; at 33.0 µM) was 95% (active) and the growth inhibition ([3]; at 100.0 µM) was 99% (active). For the same compound, the growth inhibition ([4]; at 1.2 µM) was 4% (inactive), the growth inhibition ([4]; at 3.7 µM) was 15% (inactive) and the growth inhibition [4, 14] was 22% (inactive). The growth inhibition ([4]; at 11.0 µM) was 61% (inactive), the growth inhibition ([4]; at 33.0 µM) was 96% (active) and the growth inhibition [4, 15] was 98% (active). The growth inhibition ([4]; at 50.0 µM) was 66.5% (inactive) and 79.2% (active), the growth inhibition ([4]; at 100.0 µM) was 99% (active) and the growth inhibition ([5]; at 1.2 µM) was 3% (inactive). The growth inhibition ([5]; at 3.7 µM) was 12% (inactive), the growth inhibition [5, 14] was 3% (inactive) and the growth inhibition ([5]; at 11.0 µM) was 58% (inactive). For the same compound, the growth inhibition ([5]; at 33.0 µM) was 96% (active), the growth inhibition [5, 15] was 98% (active) and the growth inhibition ([5]; at 50.0 µM) was 80.5% (active) and 61.1% (inactive). The growth inhibition ([5]; at 100.0 µM) was 99% (active), the growth inhibition ([6]; at 1.2 µM) was 3% (inactive) and the growth inhibition ([6]; at 3.7 µM) was 9% (inactive). The growth inhibition ([6]; at 11.0 µM) was 38% (inactive), the growth inhibition ([6]; at 33.0 µM) was 93% (active) and the growth inhibition ([6]; at 100.0 µM) was 99% (active). The growth inhibition [7, 14] was 50% (inactive), the growth inhibition [7, 15] was 99% (active) and the growth inhibition ([7]; at 50.0 µM) was 74% (active) and 59% (inactive). For the same compound, the growth inhibition ([8]; at 1.2 µM) was 2% (inactive), the growth inhibition ([8]; at 3.7 µM) was 6% (inactive) and the growth inhibition ([8]; at 11.0 µM) was 47% (inactive). The growth inhibition ([8]; at 33.0 µM) was 95% (active), the growth inhibition ([8]; at 100.0 µM) was 99% (active) and the growth inhibition ([9]; at 1.2 µM) was -3% (inactive). The growth inhibition ([9]; at 3.7 µM) was 0% (inactive), the growth inhibition [9, 14] was 22% (inactive) and the growth inhibition ([9]; at 11.0 µM) was 54% (inactive). For the same compound, the growth inhibition ([9]; at 33.0 µM) was 94% (active), the growth inhibition [9, 15] was 94% (active) and the growth inhibition ([9]; at 50.0 µM) was 57.4% (inactive) and 83.7% (active). For the same compound, the growth inhibition ([9]; at 100.0 µM) was 99% (active), the growth inhibition ([10]; at 1.2 µM) was 4% (inactive) and the growth inhibition ([10]; at 3.7 µM) was 14% (inactive). For the same compound, the growth inhibition ([10]; at 11.0 µM) was 62% (inactive), the growth inhibition ([10]; at 33.0 µM) was 95% (active) and the growth inhibition ([10]; at 100.0 µM) was 99% (active). For the same compound, the growth inhibition ([11]; at 1.2 µM) was 5% (inactive), the growth inhibition ([11]; at 3.7 µM) was 21% (inactive) and the growth inhibition ([11]; at 11.0 µM) was 77% (active). The growth inhibition ([11]; at 33.0 µM) was 96% (active), the growth inhibition ([11]; at 100.0 µM) was 99% (active) and the growth inhibition [12, 14] was 68% (inactive). For the same compound, the growth inhibition [12, 15] was 99% (active), the growth inhibition ([12]; at 50.0 µM) was 74.5% (active) and 90.6% (active) and the growth inhibition ([13]; at 1.2 µM) was 6% (inactive). For the same compound, the growth inhibition ([13]; at 3.7 µM) was 22% (inactive), the growth inhibition ([13]; at 11.0 µM) was 81% (active) and the growth inhibition ([13]; at 33.0 µM) was 96% (active). The growth inhibition ([13]; at 100.0 µM) was 99% (active).

From PubChem BioAssay (NCI)
